Source: ChEMBL document CHEMBL1201862, “PubChem BioAssay data set” (2004)
About 5,800 (2.1%) of roughly 270,000 compounds were called active. Another 16% or so got no clear call; they are omitted. The calls are words filed in the database; no cut-off is given here. Many of the other results were omitted from the sample, so actives are more common in it than they were.

Each molecule was assayed against Microtubule-associated protein tau (Homo sapiens) (UniProt P10636) (assay: qHTS for Inhibitors of Tau Fibril Formation, Thioflavin T Binding. [Related pubchem assays: 596 ]).
Sequence of Microtubule-associated protein tau (Homo sapiens) (P10636 whole entry): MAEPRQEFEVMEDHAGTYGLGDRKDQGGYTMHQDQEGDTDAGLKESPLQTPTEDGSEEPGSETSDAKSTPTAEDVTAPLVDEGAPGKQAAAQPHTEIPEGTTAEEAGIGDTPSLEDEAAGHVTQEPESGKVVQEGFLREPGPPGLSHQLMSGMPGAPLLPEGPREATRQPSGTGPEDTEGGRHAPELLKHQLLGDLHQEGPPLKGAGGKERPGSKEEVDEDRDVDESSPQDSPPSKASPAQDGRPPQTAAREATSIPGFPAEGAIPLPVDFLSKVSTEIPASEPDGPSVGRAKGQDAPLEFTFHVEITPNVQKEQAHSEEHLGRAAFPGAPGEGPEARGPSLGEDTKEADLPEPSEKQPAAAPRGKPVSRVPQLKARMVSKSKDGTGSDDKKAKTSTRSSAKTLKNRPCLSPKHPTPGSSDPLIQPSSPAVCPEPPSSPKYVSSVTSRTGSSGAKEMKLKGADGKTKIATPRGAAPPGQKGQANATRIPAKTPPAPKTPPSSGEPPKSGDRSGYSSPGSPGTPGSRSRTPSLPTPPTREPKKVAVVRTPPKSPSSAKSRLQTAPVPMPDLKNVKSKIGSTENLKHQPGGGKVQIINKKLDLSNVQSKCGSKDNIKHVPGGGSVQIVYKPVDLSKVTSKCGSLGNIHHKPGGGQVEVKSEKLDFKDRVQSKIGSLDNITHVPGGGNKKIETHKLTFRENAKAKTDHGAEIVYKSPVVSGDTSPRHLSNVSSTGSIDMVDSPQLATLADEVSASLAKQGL

| Structure (SMILES) | Potency |
| --- | --- |
| O=C(O)c1cc(/N=N/c2ccc(S(=O)(=O)Nc3ccccn3)cc2)ccc1O | 12.6 µM (active) |
